sEH inhibitor – inhibitors of human soluble epoxide hydrolase; P34913; recombinant human sEH enzymatic activity assay; inhibition, % at 2 µM; actives 0.34% (n = 91,000); AID 707; in the data active = inhibition above about 80%
Target sequence (P34913 whole entry, looked up): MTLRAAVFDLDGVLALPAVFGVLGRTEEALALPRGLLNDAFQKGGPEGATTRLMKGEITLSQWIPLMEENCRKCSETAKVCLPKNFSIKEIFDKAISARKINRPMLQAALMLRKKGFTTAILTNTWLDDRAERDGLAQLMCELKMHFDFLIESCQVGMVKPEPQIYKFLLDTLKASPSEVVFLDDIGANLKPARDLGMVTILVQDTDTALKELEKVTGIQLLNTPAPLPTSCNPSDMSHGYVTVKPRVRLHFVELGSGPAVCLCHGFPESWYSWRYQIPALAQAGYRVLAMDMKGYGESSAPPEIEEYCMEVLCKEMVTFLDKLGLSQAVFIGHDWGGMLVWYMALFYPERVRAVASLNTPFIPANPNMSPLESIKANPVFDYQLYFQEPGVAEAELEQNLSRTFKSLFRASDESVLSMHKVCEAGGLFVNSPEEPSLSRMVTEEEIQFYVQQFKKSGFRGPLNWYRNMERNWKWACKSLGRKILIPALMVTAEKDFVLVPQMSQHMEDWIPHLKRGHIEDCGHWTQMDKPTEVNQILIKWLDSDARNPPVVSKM
CYP2C19 inhib – inhibitors of human CYP2C19 | P33261 | CYP2C19 Supersomes, luciferin-H EGE luminescence, 30 min | inhibition, % at 5 µM | actives 21% (n = 96,000) | AID 778;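 active = CYP2C19 inhibition above a set limit at 5 µM in the primary screen, cut at about 50% in these data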
CYP2C9 act – CYP2C9 (human) activation; P11712; recombinant CYP2C9, luciferin-H conversion, luminescence; hits give high values; factor 1 = untreated enzyme, 0 = blocked; activation factor at 5 µM; actives 1.4% (n = 96,000); AID 1024;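 active = activation factor of 2 or more for CYP2C9 at a 5 µM dose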
CYP2C19 act – cytochrome P450 2C19 (human) activation | 96,000 tested, under 10 active | recombinant CYP2C19, luciferin-H EGE luminescence; hits give high values; 0 = fully inhibited enzyme, 1 = untreated enzyme | P33261 | activation factor at 5 µM | AID 1025;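 active = activation factor of at least 2 at 5 µM in the primary screen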
sEH activator – activators of human soluble epoxide hydrolase; P34913; purified human sEH enzymatic activity, activator screen; activation, % at 2 µM; actives 0.04% (n = 91,000); in the data active = activation above about 37%
CYP2C9 inhib – blocks human cytochrome P450 2C9 | CYP2C9 Supersomes, luciferin-H conversion, luminescence | inhibition, % at 5 µM | actives 20% (n = 96,000);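 active = blocking of liver enzyme CYP2C9 beyond about 50% at 5 µM, limit read from the data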
Large screens that a line does not name were inactive. Compounds with a hit are over-represented: about 27% of the library has one in this group of screens.

CCCN(CCC)C(=O)c1c(C)[nH]c(C(=O)OCC)c1C	none
COc1ccc(-c2nnc(NC(=O)c3ccc(S(=O)(=O)N4CCCc5ccccc54)cc3)o2)cc1	CYP2C9 inhib 54.4
Cc1[nH]c2ccccc2c1C(=O)CSc1nc2ccccc2c(=O)n1CCCN1CCOCC1	CYP2C19 inhib 73.0, CYP2C9 inhib 85.2
COc1cccc(CSc2nnc(CSc3nc4nc(C)cc(C)n4n3)s2)c1	CYP2C19 inhib 97.8
O=C(OCc1ccccc1)c1cccc(-c2nnn(Cc3ccccc3)n2)c1	CYP2C9 inhib 63
CC(Oc1ccccc1)C(=O)Nc1cccc(-c2nc3ccccc3[nH]2)c1 (stereo not given)	CYP2C19 inhib 79, CYP2C9 inhib 98
CC1CCC(C(C)C)C(OC(=O)CSc2n[nH]c(=O)[nH]c2=O)C1 (stereo not given)	none (no result: sEH inhibitor, sEH activator)
COc1cccc(C(=O)Cn2c(=O)n(CC3CCCO3)c(=O)c3ccccc32)c1 (stereo not given)	none
Cc1ccc(/C=N/N2CCN(Cc3ccc(Cl)cc3)CC2)o1	CYP2C19 inhib 68, CYP2C9 inhib 63
CCCCC1CCC(C(=O)Nc2c(C)n(C)n(-c3ccccc3)c2=O)CC1 (stereo not given)	none (no result: CYP2C19 inhib, CYP2C9 act, CYP2C19 act, CYP2C9 inhib)
O=C(Nc1nnc(COc2ccc(Cl)cc2)s1)c1ccc([N+](=O)[O-])cc1	none
CCC(CC)C(=O)NCCc1ccc(S(N)(=O)=O)cc1	none
Cc1cc(C)cc(N2C(=O)CC(Sc3nnnn3-c3ccccc3)C2=O)c1 (stereo not given)	CYP2C19 inhib 54
Cn1c(NC(=O)COc2ccccc2)cc(=O)n(C)c1=O	none
Cc1cc(O)ccc1Nc1nc2ccccc2nc1Nc1ccc(O)cc1C	CYP2C19 inhib 87.2, CYP2C9 inhib 95.8
O=C(c1cnsn1)N1CCN(c2ccccc2)CC1	none
COc1cc(C(=O)N2CCN(c3cc(Cl)ccc3Cl)CC2)cc(OC)c1OC	CYP2C9 inhib 62
Cc1ccc(-n2c(Cn3nc(C(F)(F)F)cc3C)n[nH]c2=S)cc1	none
CCC(C)(C)n1nnnc1C(c1cc2cc(C)ccc2[nH]c1=O)N1CCCc2ccccc21 (stereo not given)	CYP2C9 inhib 64.1
CCC(NC(=O)c1cccc(Cn2nc(C)c([N+](=O)[O-])c2C)c1)c1ccc(C(C)C)cc1 (stereo not given)	none
CCOC(=O)c1c(C)nc2sc(C(=O)Nc3ccc(OC)cc3)c(N)c2c1-c1ccc(OC)cc1	CYP2C19 inhib 81, CYP2C9 inhib 85
O=C(Cn1c(=O)oc2cc(S(=O)(=O)N3CCCC3)ccc21)N1CCCC1	none
Cc1cccc(C(=O)O/N=C/c2c(N3CCOCC3)n(C)c3ccccc23)c1	CYP2C9 inhib 85
Cc1cccc(NC(=O)c2ccc(S(=O)(=O)N(C)C)cc2)c1	none
O=C(Cn1cc2c(n1)CCCC2)NC1CCCCCC1	none (no result: sEH inhibitor, sEH activator)
CCOC(=O)c1ccccc1NC(=O)c1cc(S(=O)(=O)N2CCOCC2)ccc1F	CYP2C9 inhib 59
O=C1CCCc2nc3nc4ccccc4n3cc21	none
CCOC(=O)c1ccccc1NC(=O)c1cccc(F)c1	none
O=C1C2C3c4ccccc4C(c4ccccc43)C2C(=O)N1c1cccc2cccnc12 (stereo not given)	none
O=C(Nc1nnc(C2CC2)o1)c1ccc(S(=O)(=O)N2CCCc3ccccc32)cc1	CYP2C9 inhib 94.7
CC(C)c1nc(SCC(=O)Nc2ccc3c(c2)OCO3)n[nH]1	CYP2C19 inhib 73.3
Cc1csc2ncc(C(=O)NCc3ccco3)c(=O)n12	none (no result: CYP2C19 inhib, CYP2C9 act, CYP2C19 act, CYP2C9 inhib)
COc1ccccc1-c1cc(C(=O)NCc2ccccc2)no1	CYP2C9 act 2.8
O=C(c1cc2ccccc2o1)c1nc2c(n1O)CCCCC2	none
C=CCn1c(=O)c2ccccc2n2c(SCC(=O)Nc3cc(C)on3)nnc12	CYP2C9 inhib 50.4
COc1ccccc1N1CCN(C(=O)CSc2nc(C)c(Cc3ccccc3)c(=O)[nH]2)CC1	none
O=c1[nH]cnc2c1cnn2Cc1ccccc1	none (no result: sEH inhibitor, sEH activator)
O=S(=O)(N/N=C\c1ccc2c(c1)OCO2)c1ccc(Cl)cc1	CYP2C9 inhib 86
COC(=O)c1ccc(COc2ccc(C3C4=C(CCCC4=O)Nc4onc(C)c43)cc2)cc1 (stereo not given)	CYP2C9 inhib 67.8
COc1ccc(C(=O)c2ccc(Cl)cc2Cl)cc1	none
COc1ccccc1N1CCN(c2nc(C)nc3c2oc2ccccc23)CC1	none
CN(C)c1ccc(NC(=O)CSCc2nc3c(nnn3Cc3ccc(F)cc3)c(=O)[nH]2)cc1	CYP2C9 inhib 59
C=CCn1c(=NC(=O)C2CC2)sc2cc(NC(C)=O)ccc21	none
CC(C)C(=O)Nc1nnc(CCc2nnc(NC(=O)C(C)C)s2)s1	none (no result: CYP2C19 inhib, CYP2C9 act, CYP2C19 act, CYP2C9 inhib)
O=C(OCc1ccc(Cl)cc1Cl)c1ccncc1	CYP2C19 inhib 69
CCn1c(C(=O)NC(C)c2ccc3c(c2)OCCO3)cc2sccc21 (stereo not given)	none
CCOC(=O)Cc1csc(NS(=O)(=O)c2ccc3c4c(cccc24)C(=O)N3CC)n1	CYP2C9 inhib 95 (no result: sEH inhibitor, sEH activator)
O=C(c1cccs1)c1coc2ccc(O)c(CN3CCOCC3)c12	CYP2C19 inhib 65, CYP2C9 inhib 73
O=C1Nc2ncccc2OC1CCO (stereo not given)	none
COc1cc2c(cc1OC)C(c1cccs1)CC(=O)N2 (stereo not given)	none
O=C(Cn1c(=O)oc2ccccc21)c1ccccc1	CYP2C19 inhib 93

Source: PubChem
